Measurements reported in PubChem BioAssay AID2716 (Broad Institute, 2010).
Hit rate of the full screen: of about 320,000 compounds, about 3,300 (1%) were called active.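 Rule for the calls: active = every valid replicate shows activation above 250% relative to neutral control wells; inactive = the rest, any valid replicate at or below 250%.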 Only a selection was taken, and actives are over-represented in it overall.

test: yeast Mot1-301 growth rescue at high temperature, primary screen, SUMOylation pathway inhibitor project, S. cerevisiae, ATP luminescence, 38.5C (AID 2716);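 note: OY570 slx delta 5 strain wells were the positive control but not used for scaling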; conditions: S. cerevisiae Mot1-301 growth rescue, at 18.8 µM, hits give high values, percent above DMSO median, 100 means doubled

Growth rescue, active:
CC1CCN(Cc2nc3c(c(=O)n(C)c(=O)n3C)n2CCc2ccccc2)CC1 768%, COc1ccccc1N1CCN(C(=O)C(=O)N/N=C/c2ccccc2F)CC1 490%, Cc1cc(C)c2nc(-c3cccnc3)cc(C(=O)Nc3ccc(S(=O)(=O)Nc4onc(C)c4C)cc3)c2c1 404%, CCOc1cc(/C=N/O)cc(Br)c1OC 341%, CC(C)CCNC(=O)Cn1c(=O)oc2cc(S(=O)(=O)N3CC(C)CC(C)C3)ccc21 (centres undefined) 608%, COc1cc(NC(=O)C2=CC(c3ccco3)=NS(=O)(=O)N2C)cc(OC)c1OC 446%, CCCCCCCCc1c(O)nc(-n2[nH]c(C)c(CCO)c2=O)[nH]c1=O 605%

Growth rescue, inactive:
COc1ccccc1/C=C/C(=O)NC1CC2CCC1C2 (centres undefined) -19.4%, Cc1ccc(/C=N/NC(=O)c2sccc2OCc2ccc(F)cc2)cc1 17.9%, CCc1cc(-c2nnc(SCC(=O)NC3CC3)n2C)cs1 -5.06%, CCc1cc(=O)oc2cc(C)cc(OC(C)C(=O)O)c12 (centres undefined) -0.434%, CCOC(=O)c1ccc(N2C(=O)CC(N(C)Cc3ccccc3)C2=O)cc1 (centres undefined) 94.8%, COc1ccc(/C(C)=N/NC(=O)CCC(=O)Nc2ccc(Cl)cc2Cl)c(OC)c1 28.5%, COc1ccc(N2CCN(C3CC(=O)N(c4ccc5c(c4)OCCO5)C3=O)CC2)cc1 (centres undefined) 21.5%, Cc1cccc(OCC(=O)NCCNC(=O)c2cccnc2)c1 220%, Cc1ccc(-c2cc(C(=O)N/N=C/C=C/c3ccccc3)n[nH]2)o1 -7.96%, Cn1c(=O)c2c(SCC(=O)NCC3CCCO3)nc(CC(C)(C)C)nc2n(C)c1=O (centres undefined) 4.63%, Cc1ccc(N(C(=O)c2ccc(S(=O)(=O)N(C)C)cc2)C2C=CS(=O)(=O)C2)cc1 (centres undefined) -4.36%, Cc1cc(C)c(S(=O)(=O)NCC2CCC(C(=O)NCc3ccc4c(c3)OCO4)CC2)c(C)c1 (centres undefined) 33.6%, COc1ccc(CCNC(=O)C(=O)NCC2OCCN2S(=O)(=O)c2ccc(OC)c(C)c2)cc1 (centres undefined) 0.71%, CC12CN(NC(=O)c3ccc(Cl)cc3)C3(C#N)CC1CCC23C (centres undefined) 42.1%, Clc1ccc(Nc2ccc3ccccc3n2)cc1 30.7%, Cc1cccc2c1N(CCOc1ccccc1)C(=O)C2=O -12.8%, O=C(Cc1ccc(-c2ccccc2)cc1)NC(c1ccccc1)c1ccccc1 -3.02%, CCOC(=O)c1cc(C(=O)Nc2ccc(S(=O)(=O)Nc3ccc(OC)cc3)cc2)nn1C 1.95%, COc1cc(NC(=O)CN(C)S(=O)(=O)c2ccc3nc(C)sc3c2)cc(OC)c1 -12.8%, Cc1c(NC(=O)c2c([N+](=O)[O-])cnn2C)c(=O)n(-c2ccccc2)n1C 0.562%, COc1cc(/C(=C/c2ccccc2)c2ccccc2)c2c(c1)oc1ccccc12 1.69%, O=C(O)Cn1c(Cc2ccccc2)nc2ccccc21 -4.16%
